Structures are written as SMILES. “And” between values parts separate entries of the source, which are not always exact repeats. Identical values can stand only once. Records with an inconclusive call do not appear. The source holds several records for some structures; these can differ, active in one and inactive in another. The source made the active and inactive calls. Calls follow the shape of the dose curve; as a rule, active = well fitted curve in the direction sought with a large enough effect in the repeat runs; inconclusive = weak or mixed curves; inactive = no such curve, though single readings can be large; an effect the other way counts as inactive or inconclusive.

Results on ten compounds are retold here after PubChem BioAssay (Tox21).

Assay [1] can be described thus: Human pregnane X receptor (PXR) small molecule agonists, qHTS cell viability counter screen (AID 1346977). Also: nearly all actives have a fitted effect of over 50% in size. Also: potency is read from the fitted curve at half-maximal effect. A digest of the protocol:
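After a 5hr pre-incubation, PXR-Luc HepG2 cells received compounds plus positive control in DMSO and were kept 24hr at 37C. Cell viability was quantified by fluorescence from CellTiter-Fluor added for the final hour.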

Assay [2] can be described thus: Caspase-3/7 induction in HepG2 cells by small molecules, qHTS assay (AID 1346978). Also: nearly all actives have a fitted effect of over 15% in size. Also: potency is read from the fitted curve at half-maximal effect. The essentials:
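Wild-type HepG2 cells, 2,000/well, settled 5 hr at 37 C and 5% CO2, then compound-treated for 17 hr; caspase-3/7 activity read by luminescent Caspase-Glo 3/7 after 30 min at room temperature.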

Assay [3] is described as follows: Caspase-3/7 induction in CHO-K1 cells by small molecules, qHTS cell viability counter screen (AID 1346979). Also: nearly all actives have a fitted effect of over 35% in size. Also: potency is read from the fitted curve at half-maximal effect. A digest of the protocol:
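Multiplexed with Caspase-Glo 3/7 in CHO-K1 cells, this counter screen added CellTiter-Fluor after 16hr of compound exposure and recorded fluorescence 1hr later.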

The nature of assay [4]: Caspase-3/7 induction in CHO-K1 cells by small molecules, qHTS assay (AID 1346980). Also: nearly all actives have a fitted effect of over 15% in size. The essentials: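 Wild-type CHO-K1 cells exposed to compounds for 17hr at 37 C, 5% CO2. Caspase-3/7 activity then measured by Caspase-Glo 3/7 luminescence after 30min at room temperature.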
Assay [5] addresses Nuclear receptor subfamily 1 group I member 2 (Homo sapiens) (UniProt O75469). As to the kind of experiment: Human pregnane X receptor (PXR) small molecule agonists, qHTS assay (AID 1346982). Also: nearly all actives have a fitted effect of over 35% in size. Also: potency is read from the fitted curve at half-maximal effect. A digest of the protocol:
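Cells: HepG2 stably carrying PXR-Luc. Medium held 5% charcoal-stripped FBS. Compounds in DMSO added after 5 hr plating, incubated 24 hr, then luminescence quantified with ONE-Glo.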

Assay [6] concerns the target Cytochrome P450 2D6 (Homo sapiens) (UniProt P10635). As to the kind of experiment: Cytochrome P450 Family 2 Subfamily D Member 6 (CYP2D6) small molecule antagonists: luciferase reporter qHTS assay (AID 1671196). Also: series mostly up to about 120 µM; nearly all actives have a fitted effect of over 50% in size. The essentials: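 Enzyme and proluciferin substrate were first combined with test chemical for 10 min at room temperature. Adding NADPH regeneration solution started a 1 h reaction, stopped with luciferin detection reagent and read by luminescence 20 min later.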

The target in assay [7] is Cytochrome P450 2C19 (Homo sapiens) (UniProt P33261). Put plainly: Cytochrome P450 Family 2 Subfamily C Member 19 (CYP2C19) small molecule antagonists: luciferase reporter qHTS assay (AID 1671197). Also: nearly all actives have a fitted effect of over 65% in size. Also: potency is read from the fitted curve at half-maximal effect. As to activity change, negative = inhibition: series mostly up to about 120 µM. A digest of the protocol: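 Light output is proportional to CYP2C19 activity: proluciferin substrate is converted to luciferin, then detected by a luciferin detection reagent that also stops the 1 h, 37C NADPH-driven reaction. Ketoconazole serves as positive control.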

The target in assay [8] is Cytochrome P450 2C9 (Homo sapiens) (UniProt P11712). Put plainly: Cytochrome P450 Family 2 Subfamily C Member 9 (CYP2C9) small molecule antagonists: luciferase reporter qHTS assay (AID 1671198). Also: series mostly up to about 120 µM; nearly all actives have a fitted effect of over 50% in size. The essentials:
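P450-Glo proluciferin substrate with CYP2C9 enzyme; 10 min RT preincubation, then NADPH regeneration 1 h at 37C; luciferin detection reagent 20 min RT, luminescence in relative luminescence units.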

In assay [9] the target is Cytochrome P450 1A2 (Homo sapiens) (UniProt P05177). Put plainly: Cytochrome P450 Family 1 Subfamily A Member 2 (CYP1A2) small molecule antagonists: luciferase reporter qHTS assay (AID 1671199). Also: nearly all actives have a fitted effect of over 50% in size. Also: potency is read from the fitted curve at half-maximal effect. As to activity change, negative = inhibition: series mostly up to about 120 µM. The essentials: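 Compounds were incubated with CYP1A2 and a luminogenic proluciferin substrate for 10 min at room temperature before the reaction was started with NADPH regeneration solution. After 1 h, detection reagent was added and light output, proportional to CYP activity, was recorded.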

In assay [10] the target is Voltage-gated inwardly rectifying potassium channel KCNH2 (Homo sapiens) (UniProt Q12809). Put plainly: Human Ether-a-go-go-Related Gene (hERG) channel small molecule antagonists: fluorescence cell-based qHTS assay (AID 1671200). The essentials:
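Cell line hERG-U2OS; dye FluxOR II, 1 h RT dark; Tl+ stimulus; ex 480/em 540 nm, read each second for 2 min.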

The target of assay [11] is Cytochrome P450 3A4 (Homo sapiens) (UniProt P08684). As to the kind of experiment: Cytochrome P450 Family 3 Subfamily A Member 4 (CYP3A4) small molecule antagonists: luciferase reporter qHTS assay (AID 1671201). The essentials:
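Room-temperature assay throughout: 10 min compound–enzyme/substrate preincubation, 1 h reaction after NADPH regeneration solution, 20 min detection. Luciferin formed from proluciferin substrate is quantified by luminescence.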

Assay [12] is described as follows: Caspase-3/7 induction in HepG2 cells by small molecules, qHTS cell viability counter screen (AID 1346981). Also: series mostly up to about 92 µM; nearly all actives have a fitted effect of over 30% in size. The essentials:
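Cell viability is measured as a cytotoxicity counter screen alongside the Caspase-Glo 3/7 readout in identical wells. Wild-type HepG2 cells are treated with test compounds for 16 hr at 37 C before CellTiter-Fluor addition and a 1-hr incubation.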

Assay [13] deals with Nuclear receptor subfamily 1 group I member 2 (Rattus norvegicus) (UniProt Q9R1A7). Put plainly: Rat pregnane X receptor (rPXR) activation by small molecules, qHTS assay (AID 1346983). Also: nearly all actives have a fitted effect of over 20% in size. The conditions noted are these: rPXR luciferase reporter cells, One-Glo luminescence, 24 h; stronger effect = higher value. A digest of the protocol: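 Cell-based rPXR activation assay: rPXR cells, 2,000 per well, rested 5hr at 37 C, then exposed to compounds in DMSO for 24 hr at 37 C. Luciferase activity read by One-Glo luminescence after 30 min at room temperature.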

Assay [14] has as its target Nuclear receptor subfamily 1 group I member 2 (Homo sapiens) (UniProt O75469). As to the kind of experiment: Human pregnane X receptor (PXR) activation by small molecules, qHTS assay (AID 1346985). Also: nearly all actives have a fitted effect of over 40% in size. A digest of the protocol:
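DPX-2 cells (HepG2 co-transfected with a PXR response element and a CYP3A4-promoter luciferase construct) were seeded at 2,000 per well, rested 5 hr at 37C, then exposed to DMSO-dissolved compounds for 24 hr. Activation was read as luciferase luminescence.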

Assay [15] shares this target. Put plainly: CYP3A4 induction through human pregnane X receptor (PXR) by small molecules, qHTS assay (AID 1346984). Also: nearly all actives have a fitted effect of over 40% in size. The essentials: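 Quantitative HTS in DPX-2 cells, i.e. HepG2 transfected with PXR response element and CYP3A4-promoter luciferase. Compounds in DMSO incubated 24hr at 37C; then P450-Glo CYP3A4 substrate, 3uM final, 3hr; One-Glo luminescence.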
% is scaled to controls: 0 for no effect and ±100 for the full control effect.

Nuclear receptor subfamily 1 group I member 2 (Homo sapiens), sequence (O75469 whole entry, looked up): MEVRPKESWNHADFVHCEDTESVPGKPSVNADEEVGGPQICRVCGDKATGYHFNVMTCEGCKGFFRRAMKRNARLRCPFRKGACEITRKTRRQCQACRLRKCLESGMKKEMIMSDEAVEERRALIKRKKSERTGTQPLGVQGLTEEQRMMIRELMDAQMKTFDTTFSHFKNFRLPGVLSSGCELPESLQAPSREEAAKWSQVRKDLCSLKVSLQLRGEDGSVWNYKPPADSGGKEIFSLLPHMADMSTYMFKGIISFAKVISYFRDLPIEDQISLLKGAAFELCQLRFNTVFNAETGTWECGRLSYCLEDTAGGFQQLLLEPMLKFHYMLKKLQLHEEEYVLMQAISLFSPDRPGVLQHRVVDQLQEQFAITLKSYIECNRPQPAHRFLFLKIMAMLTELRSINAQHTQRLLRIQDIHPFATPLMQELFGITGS
Cytochrome P450 2D6 (Homo sapiens), sequence (P10635 whole entry, looked up): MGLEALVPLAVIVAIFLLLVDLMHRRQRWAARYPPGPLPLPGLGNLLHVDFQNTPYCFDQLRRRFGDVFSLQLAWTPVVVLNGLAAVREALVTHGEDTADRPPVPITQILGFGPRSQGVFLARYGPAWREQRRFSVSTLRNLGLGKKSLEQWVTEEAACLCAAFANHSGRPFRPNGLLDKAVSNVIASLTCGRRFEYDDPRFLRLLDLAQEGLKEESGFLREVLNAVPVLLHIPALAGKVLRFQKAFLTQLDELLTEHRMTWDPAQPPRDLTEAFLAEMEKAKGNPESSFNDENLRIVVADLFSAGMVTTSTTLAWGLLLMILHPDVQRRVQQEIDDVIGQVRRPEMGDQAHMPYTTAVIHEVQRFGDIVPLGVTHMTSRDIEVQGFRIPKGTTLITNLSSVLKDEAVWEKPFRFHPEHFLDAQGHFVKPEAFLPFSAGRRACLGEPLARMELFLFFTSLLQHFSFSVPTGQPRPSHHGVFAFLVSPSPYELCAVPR
Cytochrome P450 3A4 (Homo sapiens), sequence (P08684 whole entry, looked up): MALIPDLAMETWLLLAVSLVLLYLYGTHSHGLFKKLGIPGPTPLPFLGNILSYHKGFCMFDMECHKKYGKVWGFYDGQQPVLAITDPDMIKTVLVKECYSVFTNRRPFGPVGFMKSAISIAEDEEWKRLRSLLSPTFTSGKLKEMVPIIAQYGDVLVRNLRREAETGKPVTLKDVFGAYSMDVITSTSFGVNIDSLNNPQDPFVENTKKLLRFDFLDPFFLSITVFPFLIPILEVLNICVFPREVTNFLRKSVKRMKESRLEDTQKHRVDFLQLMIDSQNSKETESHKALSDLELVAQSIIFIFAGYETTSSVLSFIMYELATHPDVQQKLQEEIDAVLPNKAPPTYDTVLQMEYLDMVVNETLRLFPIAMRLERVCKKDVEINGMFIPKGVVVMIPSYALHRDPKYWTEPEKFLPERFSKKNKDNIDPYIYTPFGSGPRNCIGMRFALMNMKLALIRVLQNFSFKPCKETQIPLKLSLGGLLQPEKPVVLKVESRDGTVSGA
Cytochrome P450 2C9 (Homo sapiens), sequence (P11712 whole entry, looked up): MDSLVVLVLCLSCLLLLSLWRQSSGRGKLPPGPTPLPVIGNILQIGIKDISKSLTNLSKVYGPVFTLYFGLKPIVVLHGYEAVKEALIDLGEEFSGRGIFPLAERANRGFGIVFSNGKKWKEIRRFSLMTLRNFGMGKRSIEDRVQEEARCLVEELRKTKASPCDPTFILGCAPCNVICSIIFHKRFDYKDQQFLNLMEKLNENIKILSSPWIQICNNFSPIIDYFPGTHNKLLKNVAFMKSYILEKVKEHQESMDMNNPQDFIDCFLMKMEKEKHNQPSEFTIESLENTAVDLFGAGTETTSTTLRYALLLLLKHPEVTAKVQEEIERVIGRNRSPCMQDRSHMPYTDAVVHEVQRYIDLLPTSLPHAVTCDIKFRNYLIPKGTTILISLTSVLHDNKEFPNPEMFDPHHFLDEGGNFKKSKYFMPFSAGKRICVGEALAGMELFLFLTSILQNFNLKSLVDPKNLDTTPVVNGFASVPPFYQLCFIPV
Cytochrome P450 1A2 (Homo sapiens), sequence (P05177 whole entry, looked up): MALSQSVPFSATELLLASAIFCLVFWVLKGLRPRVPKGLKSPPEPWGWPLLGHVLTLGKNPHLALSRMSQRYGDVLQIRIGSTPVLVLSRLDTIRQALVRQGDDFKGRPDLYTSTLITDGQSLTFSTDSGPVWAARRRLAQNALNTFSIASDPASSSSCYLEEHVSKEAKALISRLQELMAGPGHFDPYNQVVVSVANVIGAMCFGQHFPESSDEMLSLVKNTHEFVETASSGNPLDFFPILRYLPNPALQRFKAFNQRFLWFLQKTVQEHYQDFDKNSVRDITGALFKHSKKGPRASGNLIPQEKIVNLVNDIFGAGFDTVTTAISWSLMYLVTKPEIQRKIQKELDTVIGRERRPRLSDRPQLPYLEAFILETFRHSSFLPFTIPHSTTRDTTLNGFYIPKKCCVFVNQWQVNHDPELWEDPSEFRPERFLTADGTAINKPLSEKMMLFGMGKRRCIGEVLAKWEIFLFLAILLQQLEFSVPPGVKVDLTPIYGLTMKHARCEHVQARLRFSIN
Cytochrome P450 2C19 (Homo sapiens), sequence (P33261 whole entry, looked up): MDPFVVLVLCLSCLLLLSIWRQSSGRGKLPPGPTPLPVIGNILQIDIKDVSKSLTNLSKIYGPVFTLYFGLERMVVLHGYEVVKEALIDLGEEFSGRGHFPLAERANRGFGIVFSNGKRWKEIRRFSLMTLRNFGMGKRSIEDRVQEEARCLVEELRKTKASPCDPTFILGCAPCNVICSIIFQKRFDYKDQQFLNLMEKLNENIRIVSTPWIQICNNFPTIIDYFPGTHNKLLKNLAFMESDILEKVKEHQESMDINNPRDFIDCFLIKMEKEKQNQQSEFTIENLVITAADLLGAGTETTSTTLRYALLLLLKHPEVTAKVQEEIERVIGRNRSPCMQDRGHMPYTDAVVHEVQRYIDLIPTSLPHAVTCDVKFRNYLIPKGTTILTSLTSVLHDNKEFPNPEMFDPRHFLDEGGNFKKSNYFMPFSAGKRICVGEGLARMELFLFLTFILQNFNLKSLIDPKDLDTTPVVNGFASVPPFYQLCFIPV
Nuclear receptor subfamily 1 group I member 2 (Rattus norvegicus), sequence (Q9R1A7 whole entry, looked up): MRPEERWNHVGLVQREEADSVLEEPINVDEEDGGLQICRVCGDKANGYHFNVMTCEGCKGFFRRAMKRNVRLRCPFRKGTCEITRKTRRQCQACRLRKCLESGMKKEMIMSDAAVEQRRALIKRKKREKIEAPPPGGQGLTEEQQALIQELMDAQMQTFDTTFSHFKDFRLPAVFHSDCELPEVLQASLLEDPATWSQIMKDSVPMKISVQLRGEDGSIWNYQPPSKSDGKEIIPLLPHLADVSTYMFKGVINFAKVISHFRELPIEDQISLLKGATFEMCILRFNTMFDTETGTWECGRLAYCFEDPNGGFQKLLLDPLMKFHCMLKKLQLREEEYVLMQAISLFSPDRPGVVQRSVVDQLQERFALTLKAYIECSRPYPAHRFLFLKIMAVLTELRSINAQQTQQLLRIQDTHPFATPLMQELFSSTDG
Voltage-gated inwardly rectifying potassium channel KCNH2 (Homo sapiens), sequence (Q12809 whole entry, looked up): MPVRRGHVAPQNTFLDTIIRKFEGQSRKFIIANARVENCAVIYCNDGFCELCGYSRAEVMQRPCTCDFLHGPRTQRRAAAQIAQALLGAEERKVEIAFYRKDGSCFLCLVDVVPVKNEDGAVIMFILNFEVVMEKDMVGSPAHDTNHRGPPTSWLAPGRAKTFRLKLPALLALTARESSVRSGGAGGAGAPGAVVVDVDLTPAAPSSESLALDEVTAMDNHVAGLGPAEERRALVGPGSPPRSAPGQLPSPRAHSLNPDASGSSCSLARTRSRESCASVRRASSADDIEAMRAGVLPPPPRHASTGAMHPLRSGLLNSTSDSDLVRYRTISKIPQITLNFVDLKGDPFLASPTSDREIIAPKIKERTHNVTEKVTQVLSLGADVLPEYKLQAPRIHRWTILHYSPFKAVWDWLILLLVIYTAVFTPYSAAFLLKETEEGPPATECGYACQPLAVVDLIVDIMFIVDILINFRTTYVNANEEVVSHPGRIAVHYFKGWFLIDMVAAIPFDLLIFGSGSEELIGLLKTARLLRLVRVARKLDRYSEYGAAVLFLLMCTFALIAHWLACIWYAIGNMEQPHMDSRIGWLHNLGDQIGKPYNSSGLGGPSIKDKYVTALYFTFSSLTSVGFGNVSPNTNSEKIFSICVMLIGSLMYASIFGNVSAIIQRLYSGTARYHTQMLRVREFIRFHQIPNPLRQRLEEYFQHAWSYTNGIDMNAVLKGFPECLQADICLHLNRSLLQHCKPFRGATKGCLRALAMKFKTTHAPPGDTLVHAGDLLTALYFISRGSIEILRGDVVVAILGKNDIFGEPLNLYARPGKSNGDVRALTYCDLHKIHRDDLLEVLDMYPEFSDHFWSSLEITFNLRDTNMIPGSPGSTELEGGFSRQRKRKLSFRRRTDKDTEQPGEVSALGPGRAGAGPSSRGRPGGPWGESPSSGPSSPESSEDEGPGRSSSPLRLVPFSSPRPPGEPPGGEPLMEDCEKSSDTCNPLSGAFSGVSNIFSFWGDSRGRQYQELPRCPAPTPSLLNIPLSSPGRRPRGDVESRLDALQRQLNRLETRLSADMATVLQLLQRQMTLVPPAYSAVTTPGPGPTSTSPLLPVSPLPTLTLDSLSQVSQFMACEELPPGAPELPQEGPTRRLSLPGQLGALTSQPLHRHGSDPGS

Take `Cc1cc(C)cc(O)c1`: the Potency was 6.31 µM (active) and inactive in [1]; 12.2 µM (active) and inactive in assay [2]; 1.73 µM (active) and inactive in [3]; 40 µM (active) and 73.1 µM (active) in assay [7]; 35.7 µM (active) and 41.1 µM (active) in assay [9]. Besides, the Potency entry in assay [4], in assay [5], in [6], in assay [8], in assay [10] and in assay [11] was “inactive” throughout.

On to `CCn1cc(C(=O)O)c(=O)c2cc3c(cc21)OCO3`, for which the Potency result in [2], in assay [3], in [4], in [12], in assay [5] and in assay [6] was “inactive” throughout. Besides, in [10], the Potency entry is “inactive”. For the same compound, the Potency in assay [7] is 51 µM (active). Moreover, the values for the activity change, negative = inhibition in assay [7], in [8] and in assay [11] were -7.51% [at 23.6 µM] (inactive), 4.54% [at 23.6 µM] (inactive) and -0.272% [at 23.6 µM] (inactive), respectively.

Turning to `CCOC(=O)c1ccc(O)cc1`, the Potency result in assay [2], in assay [3], in assay [4], in [12], in assay [5] and in assay [10] was “inactive” in each case. The max activation in assay [13] was -2.61% (inactive). In addition, the result in [14] was inactive.

`CC(=O)Nc1ccc(CC(=O)O)cc1`: the Potency result in assay [2], in [3], in assay [4], in assay [12], in [5] and in assay [15] was “inactive” each time. Further, the Potency entry in assay [6], in assay [7], in assay [8], in [9], in [10] and in [11] was “inactive” each time. The max activation in assay [13] was -3.84% (inactive). Further, the compound was called inactive in assay [14].

`CCCN(CCC)C(=O)SCC`: the Potency result in [1], in assay [2], in assay [3], in assay [12], in assay [5] and in [6] was “inactive” in each case. In addition, the Potency entry in assay [7], in assay [8], in assay [9], in assay [10] and in [11] was “inactive” each time.

As for `CCCCC(=O)O`, the Potency entry in assay [1], in assay [2], in assay [3], in [12], in assay [5] and in [6] was “inactive” in each case. The Potency entry in assay [7], in assay [8], in assay [9], in [10] and in [11] was “inactive” throughout.

In the case of `COCN(COC)c1nc(N(COC)COC)nc(N(COC)COC)n1`, the Potency entry in [1], in assay [2], in [3], in [4], in [6] and in [9] was “inactive” each time. The Potency entry in [10] and in [11] was “inactive” in each case. In addition, the Potency in assay [5] is 54.5 µM (active).

Turning to `CN1CCCC1=O`, the Potency entry in assay [1], in assay [2], in [3], in assay [12], in assay [6] and in assay [7] was “inactive” throughout. Moreover, the Potency result in assay [8], in assay [9], in assay [10] and in assay [11] was “inactive” throughout. The Potency in [5] is 63.2 µM (active) and inactive.

As to `CCCCCCC(=O)O`, the Potency entry in assay [1], in [2], in [3], in [12], in [5] and in assay [6] was “inactive” throughout. For the same compound, the Potency entry in assay [7], in assay [8], in assay [9], in assay [10] and in [11] was “inactive” in each case.

On to `N[C@@H](Cc1cc(I)c(Oc2ccc(O)c(I)c2)c(I)c1)C(=O)O`, for which the Potency entry in assay [1], in assay [2], in [3], in assay [12], in [6] and in assay [10] was “inactive” each time. In addition, the Potency entry in [5] is “inactive and 63.7 µM (active)”; in [7] it was “inactive and 74 µM (active)”. In addition, in assay [13], the max activation was -2.4% (inactive).
